The text below walks through data of PubChem BioAssay (NCATS).

Assay [1] deals with Thyrotropin receptor (Homo sapiens) (UniProt P16473). Briefly: qHTS Assay for Antagonists of the Thyroid Stimulating Hormone Receptor (AID 488980). Note: series mostly up to about 58 µM; 0% is about no effect. An outline of the steps:
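TSHR-transfected HEK293 cells (2000/well) in HEPES-buffered HBSS with 70 uM RO 20-1724 were stimulated with 4 nM TSH (EC80, final) in the presence of compound. cAMP was measured by HTRF competition after lysis and 30 min at RT.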
(In general: In qHTS, concentration-response curves come from the screen itself.)

The target of assay [2] is D(1A) dopamine receptor (Homo sapiens) (UniProt P21728). Kind of assay: HTS Assay for Allosteric Agonists of the Human D1 Dopamine Receptor: Primary Screen for Agonists (AID 488981). Note: 0% is about no effect. An outline of the steps:
(§1)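 Tetracycline-induced HEK293 T-REx cells force-coupled to calcium signalling were incubated overnight at 30 C and dye-loaded at room temperature. Calcium flux over 180 s after compound addition flagged agonists; a further 180 s read after EC20 dopamine flagged potentiators.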

Assay [3] has the same target. Briefly: HTS Assay for Allosteric Agonists of the Human D1 Dopamine Receptor: Primary Screen for Potentiators (AID 488982). Note: potency is the fitted concentration of half-maximal effect. An outline of the steps: as §1
The nature of assay [4]: Validation screen for small molecules that induce genotoxicity in human embryonic kidney (HEK293T) cells expressing luciferase-tagged ELG1 (AID 493106). Note: 0% is about no effect. The method, boiled down:
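In this validation screen, increased ELG1-luciferase signal flags compounds causing genetic stress. HEK293T reporter cells are treated 16 hr (37 °C, 5% CO2), developed with ONE-Glo for 30 min at room temperature, and imaged on a CCD-based reader.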

Assay [5] deals with ATPase family AAA domain-containing protein 5 (Homo sapiens) (UniProt Q96QE3). Briefly: Validation screen for small molecules that inhibit ELG1-dependent DNA repair in human embryonic kidney (HEK293T) cells expressing luciferase-tagged ELG1 (AID 493107).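 Note: cells co-treated with the DNA-damaging agent 5-fluorouridine alongside compound; series mostly up to about 46 µM; % is set by controls: 0 for no effect and ±100 for the full control effect; inhibitors lower the ELG1-luciferase luminescence signal; nearly all actives have a fitted effect of over 70% in size.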 An outline of the steps: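 Compounds reducing 5-fluorouridine-driven ELG1-luciferase signal in HEK293T cells were scored; exposure lasted 16 hr at 37 °C with luminescence detected via ONE-Glo.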

Assay [6] can be described thus: Nrf2 qHTS screen for inhibitors: Validation (AID 493153; active = well fitted inhibition curve with a large enough effect in the main read-out, with a control signal flat, not every such curve was filed as active). The conditions noted are these: Potency: luciferase luminescence; viability change: measured here: cytotoxicity max response. The method, boiled down:
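In this counterscreened reporter format, each well gives two signals: CellTiter-Fluor fluorescence for cytotoxicity and ARE-luciferase luminescence for Nrf2 function. A549 ARE_Fluc cells in 5% FBS OPTI-MEM were exposed to compound titrations for 18-24 h.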

The target in assay [7] is D(1A) dopamine receptor (Homo sapiens) (UniProt P21728). Kind of assay: HTS Assay for Allosteric Agonists of the Human D1 Dopamine Receptor: Primary Screen for Antagonists (AID 488983).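 Note: calcium flux response to an EC80 dopamine challenge measured with no-wash dye; nearly all actives have a fitted effect of over 65% in size.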 Note: potency is the fitted concentration of half-maximal effect. An outline of the steps: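 In this primary screen, compounds are applied to calcium-dye-loaded HEK293 T-REx cells with force-coupled D1 expression induced overnight at 30 C. An EC80 of dopamine follows the 180 s compound phase, and calcium is monitored for a further 180 s.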

Assay [8] has as its target Thyrotropin-releasing hormone receptor (Homo sapiens) (UniProt P34981). Kind of assay: qHTS for Small Molecule Agonists and Allosteric Enhancers of Human TRH Receptor: Validation Screen for Agonists (AID 493127;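 active = calcium activation more than 3 SD above the typical response in the agonist read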;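 note: intracellular calcium rise by fluo-8 fluorescence before TRH EC20 addition; 0% is about no effect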). The conditions noted are these: TRH receptor agonist cell assay; at 2 µM; stronger effect = higher value. An outline of the steps: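 Kinetic fluorescence assay of agonist-induced calcium release: overnight-plated TRHR cells, room-temperature fluo-8 loading, baseline then compound addition with per-second reads.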

Assay [9] addresses ATP-dependent 6-phosphofructokinase (Trypanosoma brucei brucei) (UniProt O15648). Briefly: qHTS Assay to Find Inhibitors of T. brucei phosphofructokinase: hit validation (AID 492961).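 Note: luminescence reports ADP formed as PFK phosphorylates fructose-6-phosphate with ATP; series mostly up to about 51 µM; % is set by controls: 0 for no effect and ±100 for the full control effect.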 The method, boiled down:
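Reaction: 0.1 M triethanolamine pH 8.0, 5 mM MgCl2, F6P 0.5 mM, ATP 0.1 mM, PFK 1.25 nM, 45 min RT. Read-out: ADP-Glo luminescence. Analysis: concentration-response fits, classed by r2 and efficacy.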

The structures appear in SMILES notation. Results filed as inconclusive are left out. Active and inactive are the calls of the source. Unless noted, calls come from the whole dose curve; as a rule, active = well fitted curve in the direction sought with a large enough effect; inconclusive = small, poorly fitted or top-dose-only effect, or another doubt; inactive = no such curve, though single readings can be large; an effect the other way counts as inactive or inconclusive.

Sequence of Thyrotropin receptor (Homo sapiens) (P16473 whole entry, looked up): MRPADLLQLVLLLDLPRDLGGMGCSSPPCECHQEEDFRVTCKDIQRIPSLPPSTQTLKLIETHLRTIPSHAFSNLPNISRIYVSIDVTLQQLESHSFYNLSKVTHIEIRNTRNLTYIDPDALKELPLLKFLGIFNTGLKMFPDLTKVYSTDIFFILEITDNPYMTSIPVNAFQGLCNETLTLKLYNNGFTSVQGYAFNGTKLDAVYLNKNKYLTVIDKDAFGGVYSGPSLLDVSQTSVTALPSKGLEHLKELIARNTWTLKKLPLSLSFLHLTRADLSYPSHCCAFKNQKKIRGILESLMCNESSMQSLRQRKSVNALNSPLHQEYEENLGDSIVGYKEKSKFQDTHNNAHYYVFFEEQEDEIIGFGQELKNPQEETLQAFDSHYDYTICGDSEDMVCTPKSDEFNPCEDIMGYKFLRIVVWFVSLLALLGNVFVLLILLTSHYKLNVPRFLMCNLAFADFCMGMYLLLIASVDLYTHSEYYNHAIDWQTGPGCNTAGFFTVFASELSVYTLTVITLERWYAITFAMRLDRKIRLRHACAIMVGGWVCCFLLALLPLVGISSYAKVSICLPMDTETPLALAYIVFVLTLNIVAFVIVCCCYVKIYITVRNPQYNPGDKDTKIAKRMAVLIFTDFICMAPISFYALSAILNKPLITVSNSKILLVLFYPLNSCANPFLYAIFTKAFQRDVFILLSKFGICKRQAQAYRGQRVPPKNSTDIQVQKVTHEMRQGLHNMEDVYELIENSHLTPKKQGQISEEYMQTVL
Sequence of ATPase family AAA domain-containing protein 5 (Homo sapiens) (Q96QE3 whole entry, looked up, the tested form may be a part): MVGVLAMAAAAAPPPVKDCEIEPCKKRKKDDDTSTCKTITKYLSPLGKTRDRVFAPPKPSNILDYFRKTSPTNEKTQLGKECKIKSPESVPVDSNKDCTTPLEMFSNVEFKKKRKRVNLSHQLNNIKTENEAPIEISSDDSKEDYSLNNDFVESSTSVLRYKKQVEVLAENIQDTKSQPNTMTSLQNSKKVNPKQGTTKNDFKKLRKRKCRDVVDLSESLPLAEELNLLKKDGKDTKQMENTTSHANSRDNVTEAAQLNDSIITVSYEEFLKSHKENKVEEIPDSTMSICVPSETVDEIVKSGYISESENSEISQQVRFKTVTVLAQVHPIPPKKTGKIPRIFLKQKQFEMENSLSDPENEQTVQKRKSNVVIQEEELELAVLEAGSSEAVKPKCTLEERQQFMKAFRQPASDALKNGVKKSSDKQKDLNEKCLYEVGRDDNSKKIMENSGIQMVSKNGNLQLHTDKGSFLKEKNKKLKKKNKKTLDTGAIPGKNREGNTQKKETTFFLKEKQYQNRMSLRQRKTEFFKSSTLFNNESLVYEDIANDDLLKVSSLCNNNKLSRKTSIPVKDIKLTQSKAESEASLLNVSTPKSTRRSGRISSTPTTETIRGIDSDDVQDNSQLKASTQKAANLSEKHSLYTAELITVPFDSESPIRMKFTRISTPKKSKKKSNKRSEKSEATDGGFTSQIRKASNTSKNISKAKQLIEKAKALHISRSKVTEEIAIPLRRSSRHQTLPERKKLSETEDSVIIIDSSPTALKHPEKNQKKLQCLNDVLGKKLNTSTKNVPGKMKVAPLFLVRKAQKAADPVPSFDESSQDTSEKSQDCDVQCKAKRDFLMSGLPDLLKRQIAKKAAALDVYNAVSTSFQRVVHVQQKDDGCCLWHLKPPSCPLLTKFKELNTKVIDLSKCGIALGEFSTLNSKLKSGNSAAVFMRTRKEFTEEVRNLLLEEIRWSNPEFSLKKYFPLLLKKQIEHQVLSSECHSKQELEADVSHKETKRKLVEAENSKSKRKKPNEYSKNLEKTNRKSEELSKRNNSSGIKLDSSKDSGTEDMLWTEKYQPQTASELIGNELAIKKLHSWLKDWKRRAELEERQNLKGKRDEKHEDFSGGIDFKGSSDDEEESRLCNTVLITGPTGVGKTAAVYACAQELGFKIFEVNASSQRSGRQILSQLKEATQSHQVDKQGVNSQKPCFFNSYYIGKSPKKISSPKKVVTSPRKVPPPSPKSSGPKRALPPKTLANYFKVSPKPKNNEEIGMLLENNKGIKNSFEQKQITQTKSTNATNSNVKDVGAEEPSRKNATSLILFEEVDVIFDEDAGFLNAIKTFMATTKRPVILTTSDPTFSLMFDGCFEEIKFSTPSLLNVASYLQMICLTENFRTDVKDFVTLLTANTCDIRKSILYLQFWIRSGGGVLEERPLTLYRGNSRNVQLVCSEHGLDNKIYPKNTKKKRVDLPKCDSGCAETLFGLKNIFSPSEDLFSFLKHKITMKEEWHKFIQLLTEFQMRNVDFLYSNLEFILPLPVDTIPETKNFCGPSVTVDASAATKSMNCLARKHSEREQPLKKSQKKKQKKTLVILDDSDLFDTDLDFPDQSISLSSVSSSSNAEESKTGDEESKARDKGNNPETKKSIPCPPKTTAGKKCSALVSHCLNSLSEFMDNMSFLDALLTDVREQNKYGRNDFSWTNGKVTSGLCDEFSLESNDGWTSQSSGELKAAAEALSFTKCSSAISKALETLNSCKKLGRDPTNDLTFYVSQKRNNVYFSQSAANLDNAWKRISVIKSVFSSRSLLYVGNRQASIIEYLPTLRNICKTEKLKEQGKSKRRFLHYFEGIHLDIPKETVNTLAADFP
Sequence of D(1A) dopamine receptor (Homo sapiens) (P21728 whole entry, looked up): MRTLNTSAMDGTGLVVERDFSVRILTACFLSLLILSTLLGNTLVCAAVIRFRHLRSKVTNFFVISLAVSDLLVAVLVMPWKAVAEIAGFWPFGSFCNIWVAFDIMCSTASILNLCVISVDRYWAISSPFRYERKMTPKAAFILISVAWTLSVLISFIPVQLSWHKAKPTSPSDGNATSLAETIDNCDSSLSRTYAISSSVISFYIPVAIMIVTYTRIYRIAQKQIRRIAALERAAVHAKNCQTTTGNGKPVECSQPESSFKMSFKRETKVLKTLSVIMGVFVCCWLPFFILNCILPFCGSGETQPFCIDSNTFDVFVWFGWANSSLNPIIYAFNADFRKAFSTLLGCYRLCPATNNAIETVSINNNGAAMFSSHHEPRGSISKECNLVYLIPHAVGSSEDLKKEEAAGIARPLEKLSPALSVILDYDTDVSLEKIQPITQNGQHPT
Sequence of Thyrotropin-releasing hormone receptor (Homo sapiens) (P34981 whole entry, looked up): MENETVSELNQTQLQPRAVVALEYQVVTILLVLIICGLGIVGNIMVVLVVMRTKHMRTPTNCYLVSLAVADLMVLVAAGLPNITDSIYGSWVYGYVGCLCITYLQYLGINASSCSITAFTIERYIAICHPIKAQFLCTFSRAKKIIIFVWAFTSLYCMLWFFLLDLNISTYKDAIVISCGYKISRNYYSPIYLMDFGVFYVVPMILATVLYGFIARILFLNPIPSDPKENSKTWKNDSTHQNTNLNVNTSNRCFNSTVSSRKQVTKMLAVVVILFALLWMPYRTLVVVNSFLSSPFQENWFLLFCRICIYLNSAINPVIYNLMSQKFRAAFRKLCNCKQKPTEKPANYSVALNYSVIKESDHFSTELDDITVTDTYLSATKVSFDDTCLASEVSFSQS
Sequence of ATP-dependent 6-phosphofructokinase (Trypanosoma brucei brucei) (O15648 whole entry, looked up): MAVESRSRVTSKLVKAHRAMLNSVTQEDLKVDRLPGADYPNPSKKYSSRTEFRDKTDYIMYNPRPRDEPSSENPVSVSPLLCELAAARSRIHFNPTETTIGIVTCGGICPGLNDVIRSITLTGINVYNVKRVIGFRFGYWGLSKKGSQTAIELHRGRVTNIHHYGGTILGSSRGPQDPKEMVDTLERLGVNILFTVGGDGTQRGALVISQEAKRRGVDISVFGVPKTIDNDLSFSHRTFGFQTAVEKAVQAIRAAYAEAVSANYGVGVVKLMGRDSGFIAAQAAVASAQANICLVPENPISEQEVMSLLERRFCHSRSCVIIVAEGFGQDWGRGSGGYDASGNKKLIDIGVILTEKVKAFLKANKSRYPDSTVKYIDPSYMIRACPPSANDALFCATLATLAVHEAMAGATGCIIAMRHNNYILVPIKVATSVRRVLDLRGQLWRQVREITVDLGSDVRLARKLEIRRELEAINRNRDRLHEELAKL

With `O=C(O)c1ccccc1Nc1cccc(OCc2ccc3ccccc3n2)c1`, in assay [1], the result was inactive. The Potency entry in assay [2], in assay [3], in assay [4], in [5] and in assay [6] was “inactive” in each case. Besides, the viability change in assay [6] is -13.9%.

Turning to `C=CCn1c(=O)c2c(nc(-c3ccc(S(=O)(=O)O)cc3)n2C)n(C)c1=O`, the call in [1] was inactive. For the same compound, the Potency result in assay [2], in assay [7], in [4], in assay [5] and in assay [6] was “inactive” throughout. Also, the activation in assay [8] is -0.312% (inactive). Moreover, the viability change in [6] amounted to 9.3%.

Regarding `CCCCCCCCCC[Si](C)(C)CCC(=O)NC(Cc1ccc(C)cc1)c1ccccc1` (stereo unspecified), in [1], the result was inactive. The Potency result in [2], in [3], in assay [4], in [5] and in [6] was “inactive” in each case. The activation in [8] is 0.812% (inactive). For the same compound, the viability change in [6] was -1.11%.

Turning to `Cc1ccccc1/C=C/C1=NCCN1`, the compound was classed as inactive in assay [1]. Also, the Potency result in assay [2], in [4], in assay [5] and in assay [6] was “inactive” throughout. Also, the Potency in [7] is 12.6 µM (active). In addition, the activation in [8] was 0.5% (inactive). For the same compound, the viability change in assay [6] is -20.2%.

For the compound `O=C(O)/C=C/c1ccc(O)c(O)c1`, the outcome in [1] was inactive. Besides, the Potency entry in [2], in assay [3], in assay [4], in assay [5] and in assay [6] was “inactive” each time. In [6], the viability change amounted to 3.15%.

With `NC(Cc1cccc(-c2ccccc2CP(=O)(O)O)c1)C(=O)O` (stereo unspecified), in assay [1], the result was inactive. The Potency entry in assay [2], in assay [7], in assay [4], in assay [5] and in assay [6] was “inactive” in each case. Also, in assay [8], the activation is 1.31% (inactive). Besides, the viability change in assay [6] turned out to be 0.913%.

As to `NCCC1CCCC(CCN)N1` (stereo unspecified), the compound was called inactive in assay [1]. The Potency result in assay [2], in assay [7], in assay [4] and in [5] was “inactive” each time. Further, in assay [8], the activation was 1.19% (inactive).

As to `CC(=O)NNC(=O)N1Cc2ccccc2Oc2ccc(Cl)cc21`, the outcome in assay [1] was inactive. Also, the Potency result in [2], in assay [7], in assay [4], in [5] and in [6] was “inactive” in each case. For the same compound, the activation in [8] was 0.562% (inactive). Besides, the viability change in [6] is -4.76%.

For `CCSC(=N)N`, the call in assay [1] was inactive. The Potency entry in assay [2], in assay [7], in assay [4], in [5] and in assay [6] was “inactive” throughout. Further, the activation in assay [8] is 0.812% (inactive). Besides, in [6], the viability change was 0.659%.

For the compound `O=C(O)C1=CCNCC1`, the outcome in [1] was inactive. Moreover, the Potency entry in assay [2], in assay [7], in assay [4], in assay [5] and in assay [6] was “inactive” in each case. In assay [8], the activation was 1.25% (inactive). Moreover, the viability change in assay [6] is 7.14%.

As for `CCCCCCCC/C=C\CCCCCCCC(=O)NCCc1ccc(O)c(O)c1`, in [1], the compound was called inactive. Further, the Potency result in assay [2] was “inactive”. Besides, the Potency in [3] was 4.61 µM (active). For the same compound, the activation in assay [8] was 1.94% (inactive).

Consider `CC(N)=NCCCC[C@@H](N)C(=O)O`, for which the result in assay [1] was inactive. For the same compound, the Potency result in assay [2], in assay [7], in [4], in assay [5] and in assay [6] was “inactive” throughout. Besides, in assay [8], the activation is 1.31% (inactive). Moreover, the viability change in assay [6] is -0.552%.

Turning to `COc1cc([C@@H]2c3cc4c(cc3[C@H](O)C3COC(=O)[C@@H]32)OCO4)cc(OC)c1OC` (stereo partly specified), the compound was classed as inactive in assay [1]. For the same compound, the Potency entry in assay [2], in [3] and in [5] was “inactive” throughout. For the same compound, the activation in assay [8] is 0.5% (inactive).

Regarding `C[C@H](NC(=O)/C(C#N)=C/c1ccc(O)c(O)c1)c1ccccc1`, in assay [1], the outcome was inactive. In addition, the Potency entry in [2], in assay [3], in assay [4], in assay [5] and in [6] was “inactive” throughout. Besides, in assay [6], the viability change was -7.12%.

On to `COc1ccc(C(=O)NCc2cccnc2)cc1C(=O)NCc1cccnc1`, for which, in assay [1], the outcome was inactive. Besides, the Potency entry in assay [2], in [7], in assay [4], in [5] and in assay [6] was “inactive” each time. Also, in assay [8], the activation is 0.938% (inactive). Moreover, in assay [6], the viability change was -5.34%.

With `CCCCCCC/C=C\CCCCCCCCC(=O)O`, in assay [1], the outcome was inactive. For the same compound, the Potency result in assay [2], in assay [7], in [4], in assay [5] and in assay [6] was “inactive” each time. Moreover, the activation in assay [8] was 1.5% (inactive). For the same compound, the viability change in assay [6] was 3.91%.

Turning to `COc1ccccc1N1CCN(CCCCN2C(=O)c3ccccc3C2=O)CC1`, the compound was called inactive in [1]. In addition, the Potency entry in assay [2], in assay [4], in assay [5] and in assay [6] was “inactive” in each case. In addition, in assay [7], the Potency is 10 µM (active). For the same compound, the activation in assay [8] is -3.44% (inactive). For the same compound, in assay [6], the viability change came to 4.76%.

As for `CC#CCOC(=O)c1c(C)nc2sc3c(c2c1N)CCC(O)C3` (stereo unspecified), the compound was called inactive in assay [1]. Further, the Potency result in assay [2], in assay [7], in [4] and in assay [5] was “inactive” in each case. The activation in assay [8] was 0.438% (inactive).

As to `N=C(N)SCCN`, the outcome in assay [1] was inactive. Moreover, the Potency result in [2], in assay [7], in assay [4], in assay [5] and in [6] was “inactive” each time. Moreover, in assay [8], the activation was 0.688% (inactive). In [6], the viability change is 0.333%.

In the case of `c1ccc(C2CN3CCSC3=N2)cc1` (stereo unspecified), the result in assay [1] and in [9] was inactive. Also, the Potency result in assay [3], in assay [7], in assay [4], in assay [5] and in assay [6] was “inactive” each time. Also, in assay [8], the activation is -0.188% (inactive). For the same compound, in assay [6], the viability change came out at 5.53%.

For `Nc1nc2ccc(Cl)cc2c2nc(-c3ccco3)nn12`, the outcome in [1] was inactive. Moreover, the Potency entry in [2] was “inactive”. In addition, in [8], the activation was 0.25% (inactive).

On to `O[Si](CCCN1CCCCC1)(c1ccc(F)cc1)C1CCCCC1` (stereo unspecified), for which, in assay [1], the compound was classed as inactive. The Potency entry in assay [3], in assay [7], in assay [4], in [5] and in assay [6] was “inactive” in each case. Further, the activation in assay [8] is 5.12% (inactive). In addition, the viability change in assay [6] was -4.41%.

For `C[C@@H](NCCc1ccc(O)cc1)[C@@H](O)c1ccc(O)cc1`, the compound was classed as inactive in assay [1]. Further, the Potency entry in [2], in assay [4], in assay [5] and in assay [6] was “inactive” each time. For the same compound, the activation in [8] is 1.12% (inactive). Also, the viability change in assay [6] was 9.14%.

For `COC(=O)[C@H](NC(=O)c1cc(-c2ccccc2)nc2ccccc12)c1ccccc1`, in [1], the compound was called inactive. Also, the Potency result in [2], in assay [7], in [4] and in assay [6] was “inactive” each time. For the same compound, the activation in assay [8] is -5.81% (inactive). For the same compound, the viability change in assay [6] is -11.1%.

For `O=c1ccn([C@@H]2O[C@H](COP(=O)(O)OP(=O)(O)O)[C@@H](O)[C@H]2O)c(=O)[nH]1`, in assay [1], the result was inactive. Besides, the Potency result in assay [2], in [4] and in assay [6] was “inactive” throughout. Also, the viability change in [6] came out at 3.88%.

On to `N[C@H]1CONC1=O`, for which the result in [1] was inactive. The Potency entry in assay [3], in assay [7], in assay [4], in assay [5] and in assay [6] was “inactive” throughout. Moreover, the viability change in assay [6] was 1.32%.

As for `N[C@@H](Cc1ccc(F)cc1)C(=O)O`, the result in assay [1] was inactive. Also, the Potency result in assay [2], in [7], in [4] and in assay [6] was “inactive” each time. In addition, the activation in assay [8] was 0.125% (inactive). Besides, the viability change in [6] was -9.16%.
